PMP22 txn: modulates PMP22 transcription in S16 Schwann cells. S16 Pmp22-F2sN Schwann cells, FLuc/NLuc coincidence luminescence, 24 h. AID 1508649. Potency, µM (highest dose often 57.5 µM), actives largely listed as inhibitors. 2% of 43,000 active; active = clear falling dose curves in both reporters; inconclusive = both reporters move, but less clearly or upward; inactive = either reporter flat; the % is the NLuc reporter signal
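Rat S16 Pmp22-F2sN cells, 500-1,000/well in phenol red-free DMEM + 10% FBS, compound-treated 24 h (37C, 5% CO2). Luminescence: FLuc read, Stop&Glo added, NLuc read.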
HTT promoter inh: inhibits huntingtin promoter activity; HEK293 HTT promoter firefly luciferase reporter, 24 h; 0.93% of 48,000 active; Potency, µM (doses to about 57.5 µM), usual class: inhibitors; note: nearly all actives have a fitted effect of over 50% in size
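Firefly luciferase readout (Dual-Glo, 10 min RT) after 24 h, 37 °C compound exposure (final up to 57.5 uM) of HEK293 reporter cells cultured 24 h beforehand; PTC124 at 50 uM final as control inhibitor; activity scaled vehicle 0%, zero RLU -100%.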
S16 viability: cytotoxicity in S16 Pmp22-F2sN Schwann cells; S16 Pmp22-F2sN Schwann cells (luciferase reporters placed in the Pmp22 gene) viability, CellTiter-Glo, 24 h; Potency, µM (doses to about 57.5 µM), hits mostly cytotoxic; 0.48% of 43,000 active; note: nearly all actives have a fitted effect of over 65% in size
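Seed 500-1,000 S16 Pmp22-F2sN cells per well in phenol-red-free DMEM with 10% heat-inactivated FBS; pin-add 23 nL compound; incubate 24 h at 37C; add CellTiter-Glo, wait 15 min protected from light; read luminescence.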
HTT-AS promoter: activates huntingtin-antisense promoter activity. HEK293 HTT-AS promoter firefly luciferase reporter, 24 h; response scale: percent change from vehicle, -100% = no light. Potency, µM (titrated, usually from 57.5 µM), most hits filed as activators. 0.24% of 48,000 active; note: nearly all actives have a fitted effect of over 55% in size
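Luminescence was read after Dual-Glo reagent and a 10 min room-temperature incubation. Values were normalized to vehicle (0% activity) and zero RLU (-100% activity). Reporter HEK293 cells had been exposed to compounds (up to 57.5 uM final) for 24 h.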
pS6 MEF inh: inhibitors of mTORC1 signaling in Tsc2-/- p53-/- MEF cells; Potency, µM (highest dose often 38.3 µM), usual class: inhibitors; Tsc2-/- p53-/- MEF, phospho-rpS6 immunofluorescence/PI, 24 h; 0.78% of 44,000 active; note: nearly all actives have a fitted effect of over 50% in size
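Immunofluorescence of rpS6 phosphorylation in Tsc2-/-, p53-/- MEFs after 24 h compound exposure, normalized to propidium iodide signal. Activity is expressed as % positive cells, thresholded with 7.5 nM rapamycin.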
SKOV3 invasion: inhibitors of ovarian cancer cell adhesion and invasion in omental model. Potency, µM (highest dose often 45.8 µM), hits mostly inhibitors. SKOV3ip1-GFP adhesion/invasion on 3D omental model, fluorescence. 0.1% of 46,000 active; note: nearly all actives have a fitted effect of over 65% in size
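Primary human omental fibroblast/mesothelial 3D culture pre-formed 48 h. SKOV3ip1-GFP cells added with compounds (0.36-46 umol/L), incubated 2 h RT/16 h 37 C, fixed; GFP cells quantified at 488/509 nm.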
A number is an active result; i = inactive; ? = inconclusive; nt = not tested or not shown; [ ] = another dose, or the depositor's remark. Sampled rows, rich in hits. Any-hit rate of the full collection: about 3.6%. Unless noted, calls come from the whole dose curve; as a rule, active = well fitted curve in the direction sought with a large enough effect; inconclusive = small, poorly fitted or top-dose-only effect, or another doubt; inactive = no such curve, though single readings can be large; an effect the other way counts as inactive or inconclusive.

SMILES	PMP22 txn	HTT promoter inh	S16 viability	HTT-AS promoter	pS6 MEF inh	SKOV3 invasion
CCS(=O)(=O)c1ncc(Cl)c(C(=O)Nc2ccccc2)n1	2.24µM	?	6.31µM	i	1.85µM	?
Cc1ccc(NC(=O)c2c(C)oc3ccc(O)c(CN(C)Cc4ccccc4)c23)c(C)c1	?	i	i	i	14.7µM	?
CNC1CCC(N(Cc2cccc(-c3ccncc3)c2)C(=O)c2sc3ccccc3c2Cl)CC1 (configuration not stated)	nt	i	nt	i	nt	i
Cc1cccc(NC(=O)c2nc(S(C)(=O)=O)ncc2Cl)c1	2.38µM	?	5.01µM	i	3.29µM	?
Cc1ccccc1Oc1nc2ccccn2c(=O)c1/C=C(\C#N)c1nc2ccccc2[nH]1	i	i	i	i	9.3µM	i
Cc1cc(CN2CCN(c3c(Br)cnc4nc(-c5ccc(N6CCN(C)CC6)cc5)[nH]c34)CC2)no1	nt	i	nt	i	nt	i
CSc1ccc(CNC(=O)C2CCCN(S(=O)(=O)N(C)c3ccc(F)cc3)C2)cc1 (configuration not stated)	i	22.4µM	i	i	i	i
Cc1ccc(S(=O)(=O)N2CCCC2C(=O)Nc2ccc(Br)cc2)cc1 (configuration not stated)	?	32µM	?	i	i	i
CN[C@@H]1CN(c2ccc3c(=O)c(C(=O)O)cn(-c4nccs4)c3n2)C[C@@H]1OC	nt	?	nt	i	nt	i
CCc1nc(C)cn1S(=O)(=O)c1ccc(Cl)c(Cl)c1OC	?	13µM	i	i	i	i
COC(=O)[C@]12CCC(C)(C)C[C@@H]1[C@@H]1C(=O)C=C3[C@@]4(C)C=C(C#N)C(=O)C(C)(C)[C@@H]4CC[C@@]3(C)[C@]1(C)CC2	nt	?	nt	i	nt	2.3µM
CC(C)N(CCCNC(=O)Nc1ccc(C(C)(C)C)cc1)C[C@H]1O[C@@H](n2cc(Br)c3c(N)ncnc32)[C@H](O)[C@H]1O	nt	?	nt	i	nt	i
O=C(Nc1cccc(Cl)c1)c1c(NC(=O)C(F)(F)F)sc2c1CCCC2	12.6µM	1.78µM	?	i	i	?
CCOC(=O)c1cnc2ccc(C)cc2c1Nc1ccc(N(CC)CC)cc1	?	25µM	?	i	?	i
Cc1cc(F)ccc1NC(=O)C1CCCN(c2nnc(-n3c(C)ccc3C)s2)C1 (configuration not stated)	?	i	i	i	i	i
COc1ccccc1[C@H](c1cccc2ccccc12)[C@@](C)(C#N)C(=O)N1CCC(c2cccc(C(F)(F)F)c2)CC1	nt	i	nt	i	nt	i
CCc1c(C)sc2c1CCN(C(=O)Nc1cc(C)cc(C)c1)C2c1ccccc1 (configuration not stated)	?	?	i	i	i	i
Cc1ccc(-c2cn(-c3ccc(Cl)cc3)c(S(=O)(=O)CC(=O)Nc3ccccc3)n2)cc1	?	i	i	?	i	i
CC[C@@]1([C@@H]2O[C@@H]([C@H]3O[C@@](O)(CO)[C@H](C)C[C@H]3C)C[C@H]2C)CC[C@H]([C@]2(C)CC[C@]3(C[C@H](O)[C@@H](C)[C@@H]([C@@H](C)[C@@H](OC)[C@H](C)C(=O)O)O3)O2)O1	nt	?	nt	i	nt	?
CC(C)(CC(=O)NCc1ccc(Cl)cc1Cl)CC1=NS(=O)(=O)c2ccccc2N1	?	20µM	?	i	i	i
CO[C@H]1C(=O)[C@]2(C)[C@@H](OC)C[C@H]3OC[C@@]3(OC(C)=O)[C@H]2[C@H](OC(=O)c2ccccc2)[C@]2(O)C[C@H](OC(=O)[C@H](O)[C@@H](NC(=O)OC(C)(C)C)c3ccccc3)C(C)=C1C2(C)C	nt	i	nt	i	nt	i
COc1cc(F)c(F)c(Nc2ccc(I)cc2F)c1NS(=O)(=O)C1(C[C@H](O)CO)CC1	nt	i	nt	i	nt	i
OC[C@H]1O[C@@H](n2cnc3c2NC=NC[C@@H]3O)C[C@H]1O	nt	i	nt	i	nt	i
CCCCOC(=O)c1ccc(NC(=O)c2ccc3c(c2)CCN3S(=O)(=O)c2ccccc2)cc1	i	?	i	i	?	i
CCOC(=O)c1ccc(NC(=O)CC2Nc3cc(C)c(C)cc3NC2=O)cc1 (configuration not stated)	?	8.9µM	i	i	i	i
SMILES	PMP22 txn	HTT promoter inh	S16 viability	HTT-AS promoter	pS6 MEF inh	SKOV3 invasion
COc1ccc(OCC(O)Cn2c(NCCO)nc3c2c(=O)n(C)c(=O)n3C)cc1 (configuration not stated)	?	14.1µM	i	i	i	i
CCc1ccccc1NC(=O)Cn1c(=O)c2cccn2c2ccc(F)cc21	i	i	i	i	i	i
CCSc1ncc(Cl)c(C(=O)N(Cc2ccccc2)Cc2ccco2)n1	?	i	i	i	i	i
CCN(C(=O)c1c(O)c2c(Cl)cccc2n(C)c1=O)c1ccccc1	nt	i	nt	i	nt	i
CC(=O)OCC(=O)[C@@]12OC(C)(C)O[C@H]1C[C@H]1[C@@H]3C[C@H](F)C4=CC(=O)C=C[C@]4(C)[C@@]3(F)[C@@H](O)C[C@@]12C	nt	i	nt	i	nt	i
Cc1ccc(C(=O)NCC(c2ccc3c(c2)OCO3)N2CCN(c3ccc(F)cc3)CC2)cc1 (configuration not stated)	i	22µM	i	i	i	i
COc1nnc(-c2ccc(N3CCCCC3)c(NC(=O)c3ccccc3Cl)c2)c2ccccc12	?	11µM	?	i	i	i
Cc1cc(N2CCOCC2)cc2[nH]c(-c3c(NC[C@@H](O)c4cccc(Cl)c4)cc[nH]c3=O)nc12	nt	?	nt	i	nt	?
CCN1CCN(CC(=O)Nc2ccc(-c3cccc4c(=O)cc(N5CCOCC5)oc34)c3sc4ccccc4c23)CC1	nt	i	nt	i	nt	i
Cc1nc(-c2cccc(NC(=O)Nc3ccc([N+](=O)[O-])cc3)c2)no1	?	?	28.2µM	i	?	i
COc1ccc(C)cc1NC(=O)Nc1cccc(-c2noc(C)n2)c1	?	i	i	i	?	i
CCOc1ccc(-c2cc(C(=O)N3CCN(c4ccc(C)cc4)C(C)C3)c3ccccc3n2)cc1 (configuration not stated)	i	i	i	1.8µM	i	i
COc1ccc(Oc2nc3c(C)cccn3c(=O)c2/C=C(\C#N)c2nc3ccccc3[nH]2)cc1	i	i	i	i	13µM	i
Cc1cc(C=c2sc3nc4ccccc4n3c2=O)c(C)n1-c1ccccc1	nt	?	nt	i	nt	i
Cc1cc2nc(-c3cccc(NC(=O)COc4ccc(C(C)C)cc4)c3)oc2cc1C	i	i	i	1µM	i	i
CC(=O)c1ccc(N2CCN(c3ncnc4onc(C)c34)CC2)cc1	?	4.5µM	?	i	i	i
CCS(=O)(=O)c1ncc(Cl)c(C(=O)N2CCN(c3ccc(OC)cc3)CC2)n1	6.58µM	?	7.94µM	i	3.29µM	?
COc1ccc(-c2ccc3c(N4CCOCC4)nc(N4C[C@@H](C)O[C@@H](C)C4)nc3n2)cc1CO	nt	?	nt	i	nt	i

Assay outcomes (PubChem)
